{"source": "PubChem BioAssay AID652257", "about": "(The Scripps Research Institute Molecular Screening Center, 2013)", "note": "The campaign covered roughly 370,000 compounds. About 4,800 (1.3%) were called active.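 How the source made its calls: active means inhibition above about 21% made by adding two undisclosed values (limit read from the data); inactive means the rest.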 This excerpt belongs to a sample that is enriched for actives.", "data": [{"target": "Protein arginine N-methyltransferase 1 (Homo sapiens) (UniProt Q99873)", "sequence (Q99873 whole entry, looked up)": "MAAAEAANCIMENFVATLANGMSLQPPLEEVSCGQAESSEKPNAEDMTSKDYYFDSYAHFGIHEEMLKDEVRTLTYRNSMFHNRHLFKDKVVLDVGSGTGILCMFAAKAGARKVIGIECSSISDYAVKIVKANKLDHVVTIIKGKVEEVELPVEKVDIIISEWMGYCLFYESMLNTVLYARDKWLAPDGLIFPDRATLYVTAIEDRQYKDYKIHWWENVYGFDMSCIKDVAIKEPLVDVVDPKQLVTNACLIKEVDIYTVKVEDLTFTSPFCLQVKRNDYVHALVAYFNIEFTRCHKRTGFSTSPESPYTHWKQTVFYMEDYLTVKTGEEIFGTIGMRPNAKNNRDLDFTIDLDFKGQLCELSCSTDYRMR", "assay": "human PRMT1 activity-probe blockers – biochemical, fluorescence polarization, primary screen (AID 652257)", "conditions": "recombinant PRMT1, activity-based probe fluorescence polarization; at 2.79 µM; active compounds read high", "values": [{"smiles": "NS(=O)(=O)c1cc(C(=O)OCC(=O)NNC(=O)c2ccccc2)ccc1Cl", "inhibition": "-1.9% (inactive)"}, {"smiles": "CC(C)n1c(-c2ccncc2)n[nH]c1=S", "inhibition": "-2.82% (inactive)"}, {"smiles": "COc1ccc(CN2CCN(Cc3cn(C)nc3-c3ccccc3)CC2CCO)c(C)c1C", "note": "(configuration not stated)", "inhibition": "0.32% (inactive)"}, {"smiles": "CCOC(=O)c1ccn(S(=O)(=O)c2ccc(C)cc2)c1-c1ccccc1", "inhibition": "-3.46% (inactive)"}, {"smiles": "CC(C)(C)NC(=O)COc1ccc(CNc2ccc3[nH]c(=O)[nH]c3c2)cc1", "inhibition": "35.9% (active)"}, {"smiles": "CCOc1cccc(/C=N/N2C(=O)CSC2=S)c1O", "inhibition": "63.6% (active)"}, {"smiles": "CC1CCN(C(=O)c2ncn3c2C(=O)N[C@@H](C)C3)CC1", "inhibition": "-0.43% (inactive)"}, {"smiles": "O=C(Nc1ccc2cn[nH]c2c1)c1ccc(S(=O)(=O)N2CCOCC2)cc1", "inhibition": "3.18% (inactive)"}, {"smiles": "CCOc1ccc(S(=O)(=O)N2CCC(C(=O)NCC(=O)Nc3cccc(Cl)c3C)CC2)cc1", "inhibition": "-4.55% (inactive)"}, {"smiles": "COC[C@@H]1CCCN1c1ccc2c(c1)O[C@H](C)CCN(C1CC1)S2(=O)=O", "inhibition": "-6.48% (inactive)"}, {"smiles": "CC(=O)N1CCc2cc(S(=O)(=O)NCCC(=O)N3CCCC3)ccc21", "inhibition": "0.09% (inactive)"}, {"smiles": "Brc1ccccc1CN1CCC(Cc2ccccc2)CC1", "inhibition": "-1.49% (inactive)"}, {"smiles": "COC(=O)[C@H](C(C)C)N(CCCc1cn(Cc2ccccc2)nn1)S(=O)(=O)c1ccc(F)cc1Br", "inhibition": "1.25% (inactive)"}, {"smiles": "CCOC(=O)[C@]12CCCC3=C1N(CCC3)C(=O)[C@@H](CC(=O)NCC13CC4CC(CC(C4)C1)C3)C2", "inhibition": "-3.58% (inactive)"}, {"smiles": "O=C(C[C@H]1C[C@H](C(=O)N2CCOCC2)[C@@]2(CCC3CCCC3)c3[nH]c4ccc(Cl)cc4c3CCN2C1=O)NCc1ccco1", "inhibition": "-5.92% (inactive)"}, {"smiles": "CCC(CO)Nc1cccc2c1S(=O)(=O)N(Cc1cn(Cc3ccccc3C(F)(F)F)nn1)Cc1ccccc1O2", "note": "(configuration not stated)", "inhibition": "0.43% (inactive)"}, {"smiles": "COC(=O)C(C(=O)OC)c1ccccc1NS(=O)(=O)c1cccc2ccccc12", "inhibition": "-4.23% (inactive)"}, {"smiles": "COC(=O)C1CN(CCc2ccccc2)CCS(=O)(=O)N1Cc1ccc(F)cc1", "note": "(configuration not stated)", "inhibition": "0.22% (inactive)"}, {"smiles": "CC(NC(=O)c1cc(=O)[nH]c2ccccc12)c1ccc(F)cc1F", "note": "(configuration not stated)", "inhibition": "0.78% (inactive)"}, {"smiles": "O=C(NC1CCCCC1)C(c1cc2ccccc2o1)n1c(=O)c(-c2ccco2)nc2ccccc21", "note": "(configuration not stated)", "inhibition": "10.9% (inactive)"}, {"smiles": "CCOC(=O)C1(Cc2ccccc2)CCN(Cc2cn(C(C)=O)c3ccccc23)CC1", "inhibition": "2.34% (inactive)"}, {"smiles": "Cc1cc(NS(=O)(=O)c2ccc(NC(=O)CSc3nnc(SCc4ccc(F)cc4)s3)cc2)nc(C)n1", "inhibition": "1.42% (inactive)"}, {"smiles": "O=C(COC(=O)c1ccc2c(c1)OCCO2)NCc1ccccc1Cl", "inhibition": "-2.85% (inactive)"}, {"smiles": "CCCCOC(=O)CNc1nnc(SCC(=O)OCC)[nH]c1=O", "inhibition": "74.3% (active)"}, {"smiles": "COc1ccc(N2C(=O)CC(N3CCC(C(N)=O)CC3)C2=O)cc1", "note": "(configuration not stated)", "inhibition": "62.3% (active)"}, {"smiles": "Cc1ccc(-n2c(SCC(=O)Nc3ccc(S(=O)(=O)Nc4nccs4)cc3)nnc2-c2cccnc2)cc1", "inhibition": "-3.77% (inactive)"}, {"smiles": "O=C(COC(=O)c1c(Cl)cccc1Cl)Nc1cccc(S(=O)(=O)NC2=NCCCCC2)c1", "inhibition": "-1.88% (inactive)"}]}]}
